Screens as filed in PubChem BioAssay.
Lassa entry inh: blocks Lassa virus binding to or entry into cells; Lassa virus pseudotype entry inhibition, cell reporter; Potency, µM (top dose mostly 37.9 µM), for the others: at the highest dose activity change, negative = inhibition, actives largely listed as inhibitors; 300,000 tested, 1.2% active; AID 540256; calls by dose curve; tested in HEK293 cells; further: potency means the concentration at half of the fitted maximal effect; nearly all actives have a fitted effect of over 50% in size
VACV Venus inh: inhibitors of vaccinia virus (Venus reporter). Vaccinia virus Venus reporter expression, fluorescence. Potency, µM (series often up to 36.5 µM), for the others: top-dose activity change, negative = inhibition, hits mostly inhibitors. 330,000 tested, 0.46% active. AID 720580; calls by dose curve; tested in A549 cells; further: potency means the concentration at half of the fitted maximal effect; nearly all actives have a fitted effect of over 30% in size
VACV mCherry inh: inhibitors of vaccinia virus infection (mCherry reporter signal) | Vaccinia virus mCherry reporter infection, fluorescence | Potency, µM (series often up to 36.5 µM), without a hit: top-dose activity change, negative = inhibition, most hits filed as inhibitors | 310,000 tested, 0.63% active; calls by dose curve; tested in A549 cells; further: potency means the concentration at half of the fitted maximal effect; nearly all actives have a fitted effect of over 35% in size
MARV entry inh: blocks Marburg virus binding to or entry into cells; Marburg virus pseudotyped entry inhibition, cell reporter; AID 540276; 300,000 tested, 1.8% active; Potency, µM (titrated, usually from 37.8 µM), for inactives: at the top dose activity change, negative = inhibition, hits mostly inhibitors; calls by dose curve; tested in HEK293 cells; further: potency means the concentration at half of the fitted maximal effect
FMDV inh: blocks foot and mouth disease virus. AID 1159524. Potency, µM (highest dose often 57.9 µM), for inactives: top-dose activity change, negative = inhibition, actives largely listed as inhibitors. 410,000 tested, 1.2% active. FMDV antiviral cell-based qHTS; calls by dose curve; tested in HEK293T cells; further: read-out not given here; potency means the concentration at half of the fitted maximal effect; nearly all actives have a fitted effect of over 45% in size
HCMV inh: inhibitors of human cytomegalovirus | HFF cells, HCMV-luciferase reporter, 72 h; stronger effect = lower value | activity change, negative = inhibition, % at 57.5 µM | AID 1259415 | 410,000 tested, 4.5% active; in the data active means activity change below about -60%; inconclusive means no clear call, values can overlap the other calls; inactive means above about -39%
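Luciferase read-out from HCMV-luciferase-infected HFFs (MOI 1 PFU/cell) 72 h post infection at 37C; compounds added after 16 h cell attachment; activity normalized between buffer-only basal and Salinomycin (10uM) inhibitor controls.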
The depositor's hits bear a star; i = inactive; ? = inconclusive; nt = not tested or not shown; + = active, no number; [ ] = another dose, or the depositor's remark. Rows were chosen to be rich in hits. Some 6.5% of all compounds tested hit in one or more screens of this group. On the % scale 0 is the no-effect control and ±100 the full control effect.

SMILES	Lassa entry inh	VACV Venus inh	VACV mCherry inh	MARV entry inh	FMDV inh	HCMV inh
COC(=O)c1cccc(NC(=O)NC(=O)c2ccc(Cl)cc2)c1	?	-5%	i	?	32%	36
Cc1ccc(-c2nc(NC(=O)CSc3nc(C)nc4sc5c(c34)CCCC5)ns2)cc1	-18%[46.1 µM]	-8%	-9%	19%[46.1 µM]	5%	-12
CCc1sc(C(=O)Nc2ccc3c(c2)OCCO3)cc1Br	nt	nt	nt	nt	nt	30
COc1ccc(/C=N/c2oc(-c3ccccc3)cc2C#N)cc1OC	13%	4%	nt	?	-6%	-103*
CN(c1ccccc1)S(=O)(=O)c1cccc(NC(=O)c2ccc(Cl)c([N+](=O)[O-])c2)c1	?	-20%	i	?	32µM*	-3
N=c1ccn(CC(=O)c2ccc(-c3ccccc3)cc2)cc1	?	?	?	?	?	-76*
Cc1noc(C)c1CCC(=O)N1CCOc2ccc(CN3CCN(c4ccccn4)CC3)cc2C1	nt	-24%	?	nt	?	nt
Cc1ccc(-c2cc(-c3ccccc3)cc(-c3ccccc3)[n+]2-c2ccc(C(=O)O)cc2)cc1	nt	-17%	-9%	nt	-16%	-17
Cc1cnc(C)c(-c2cccc3c2OC(CNC(=O)CN2C(=O)c4ccccc4C2=O)C3)n1 (stereo unspecified)	nt	-14%	i	nt	1%	nt
CCC(C)N1C(=O)/C(=C\c2ccc(N3CCCCCC3)cc2)C(=O)NC1=S (stereo unspecified)	25%	2%	0%	4%	?	40
Cc1c(C#N)c(N)nc(Cl)c1C#N	?	-17%	-24%	?	?	-11
CN(C)CCNC(=O)c1cccc(-c2cnc3c(NC=O)cc(-c4ccc(F)cc4)cn23)c1	nt	-23%	1%	nt	2%	?
COc1cccc(N2CCN(C(=O)c3ccc(CSc4nc5ccncc5[nH]4)cc3)CC2)c1	?	-14%	-20%	-40%	-19%	-87*
C=CCSC(=C(C#N)C#N)c1cc2c([nH]1)CCCC2	11µM*	1%	nt	?	11µM*	-20
Nc1nn(-c2ccccc2)c(N)c1N=Nc1ccc2c(c1)OCO2	?	?	?	8.9µM*	-15%	46
CC(C)(C)c1nc(SCC(=O)NNC(=O)c2ccccc2)c2ccccc2n1	nt	-30%	?	?	0%	-63*
CN1CCN(c2ncc3nc(-c4cccs4)c(=O)n(-c4ccccc4)c3n2)CC1	nt	nt	nt	nt	-7%	nt
Cc1nc2ccc(NC(=O)c3ccc(C)c(S(=O)(=O)N4CCOCC4)c3)cc2s1	nt	nt	nt	nt	?	-72*
C=C1C(O)C[C@@H](C(C)C)N(CC(C)C)S1(=O)=O (stereo partly specified)	nt	-17%	i	nt	-21%	-19
N#CC1c2ccccc2C=CN1C(=O)c1ccc(N(CCCl)CCCl)cc1 (stereo unspecified)	nt	-24%	-13%	nt	-9%	-40
CCC(C)CN1C(=O)NC(CCc2ccccc2)C(C(C)=O)=C1C (stereo unspecified)	nt	nt	nt	-18%[14.2 µM]	nt	nt
CCN(CC)CC(=O)Nc1cccc2c1C(=O)c1ccccc1C2=O	-25%	nt	nt	0%	-26%	9
COC(=O)c1cc(S(=O)(=O)NCCc2sccc2C)c[nH]1	nt	nt	nt	nt	66%	-35
COc1cccc2cc(C(=O)C3=C(O)C(=O)N(c4cc(C)on4)C3c3cccs3)oc12 (stereo unspecified)	nt	nt	nt	nt	-18%	-70*
C/C(=N\NC(=O)C(C)n1nc(C)c([N+](=O)[O-])c1C)c1ccccc1O (stereo unspecified)	13µM*	?	?	9.2µM*	-14%	-101*
COc1ccc(C(=O)C(=O)N2CCN(c3ccccc3F)CC2)cc1	nt	-4%	-15%	nt	-4%	-68*
C[C@H](NC(=O)N1CCn2c1nc1ccccc12)C(=O)N1CCCCC1	nt	0%[7.34 µM]	5%[7.34 µM]	nt	11%	+
CCn1c(=O)cc(C(=O)OC)sc1=Nc1ccc(F)c(F)c1	nt	-9%	?	nt	32µM*	146
